Test results: PubChem BioAssay
Activity calls are given as the source filed them.

Columns and labels:
[1] = small molecules captured by biotinylated probe aFSTL3 – biochemical, small-molecule microarray, fluorescence 635/667, stem cell growth factor project, primary screen (AID 1064); settings: higher = more signal;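 further: measures binding of the biotinylated anti-FSTL3 antibody to printed compounds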
[2] = binders from COS7 lysate, DM2A8 probe, primary screen, torsin A project, cell lysate, small-molecule microarray, fluorescence 635/667 (AID 1065); settings: higher = more signal, COS7 lysate expressing mutant human TOR1A
[3] = small molecules captured by biotinylated probe aFGF2 – biochemical, small-molecule microarray, fluorescence 635/667, stem cell growth factor project, primary screen (AID 1067); settings: higher = more signal;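 further: measures binding of biotinylated aFGF2 protein to printed compounds on slides; z-score merges feature fluorescence and signal-to-noise across triplicate slides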
[4] = small molecules captured by biotinylated probe aFGF10 – biochemical, small-molecule microarray, fluorescence 635/667, stem cell growth factor project, primary screen (AID 1071); settings: higher = more signal;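 further: score merges 667 nm spot intensity and signal to noise from triplicate slides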
[5] = target: Neurogenic locus notch homolog protein 2 (Homo sapiens) (UniProt Q04721); experiment: small molecules binding Notch2 protein – biochemical, small-molecule microarray, 635 nm fluorescence, stem cell growth factors, primary screen (AID 1073); settings: higher = more signal
[6] = target: Pro-neuregulin-1, membrane-bound isoform (Homo sapiens) (UniProt Q02297); experiment: small molecules binding neuregulin-1 protein – biochemical, small-molecule microarray, fluorescence 635/667, psychiatric disease protein project, primary screen (AID 1075); settings: NRG1 binding, 635 nm fluorescence, higher = more signal;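 further: score combines 667 nm spot fluorescence with signal to noise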
[7] = test system: Neuregulin-1 EGF-like domain; experiment: small molecules binding NRG1 EGF domain – biochemical, small-molecule microarray, 635 nm fluorescence, primary screen (AID 1081); settings: higher = more signal;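 further: binding of the protein to compounds printed on small-molecule microarray slides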
[8] = FRG1 expression reporter modulators in myotubes – cell-based, C2C12 myotubes, firefly/Renilla luciferase, luminescence, FRG1 inhibition for FSHD, primary screen (AID 1084); settings: FRG1 promoter luciferase, higher = more signal, called active from +8 up or from −8 down
[9] = small molecules captured by biotinylated probe aFST – biochemical, small-molecule microarray, fluorescence 635/667, stem cell growth factor project, primary screen (AID 1086); settings: higher = more signal;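 further: score merges 667 nm fluorescence with signal-to-noise of each printed compound spot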
[10] = binders of probe aHhip on microarray, primary screen, stem cell growth factor project, biochemical, small-molecule microarray, fluorescence 635/667 (AID 1087); settings: higher = more signal;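 further: score merges spot fluorescence at 667nm with spot signal to noise ratio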

Sequence of Neurogenic locus notch homolog protein 2 (Homo sapiens) (Q04721 whole entry, looked up, canonical isoform): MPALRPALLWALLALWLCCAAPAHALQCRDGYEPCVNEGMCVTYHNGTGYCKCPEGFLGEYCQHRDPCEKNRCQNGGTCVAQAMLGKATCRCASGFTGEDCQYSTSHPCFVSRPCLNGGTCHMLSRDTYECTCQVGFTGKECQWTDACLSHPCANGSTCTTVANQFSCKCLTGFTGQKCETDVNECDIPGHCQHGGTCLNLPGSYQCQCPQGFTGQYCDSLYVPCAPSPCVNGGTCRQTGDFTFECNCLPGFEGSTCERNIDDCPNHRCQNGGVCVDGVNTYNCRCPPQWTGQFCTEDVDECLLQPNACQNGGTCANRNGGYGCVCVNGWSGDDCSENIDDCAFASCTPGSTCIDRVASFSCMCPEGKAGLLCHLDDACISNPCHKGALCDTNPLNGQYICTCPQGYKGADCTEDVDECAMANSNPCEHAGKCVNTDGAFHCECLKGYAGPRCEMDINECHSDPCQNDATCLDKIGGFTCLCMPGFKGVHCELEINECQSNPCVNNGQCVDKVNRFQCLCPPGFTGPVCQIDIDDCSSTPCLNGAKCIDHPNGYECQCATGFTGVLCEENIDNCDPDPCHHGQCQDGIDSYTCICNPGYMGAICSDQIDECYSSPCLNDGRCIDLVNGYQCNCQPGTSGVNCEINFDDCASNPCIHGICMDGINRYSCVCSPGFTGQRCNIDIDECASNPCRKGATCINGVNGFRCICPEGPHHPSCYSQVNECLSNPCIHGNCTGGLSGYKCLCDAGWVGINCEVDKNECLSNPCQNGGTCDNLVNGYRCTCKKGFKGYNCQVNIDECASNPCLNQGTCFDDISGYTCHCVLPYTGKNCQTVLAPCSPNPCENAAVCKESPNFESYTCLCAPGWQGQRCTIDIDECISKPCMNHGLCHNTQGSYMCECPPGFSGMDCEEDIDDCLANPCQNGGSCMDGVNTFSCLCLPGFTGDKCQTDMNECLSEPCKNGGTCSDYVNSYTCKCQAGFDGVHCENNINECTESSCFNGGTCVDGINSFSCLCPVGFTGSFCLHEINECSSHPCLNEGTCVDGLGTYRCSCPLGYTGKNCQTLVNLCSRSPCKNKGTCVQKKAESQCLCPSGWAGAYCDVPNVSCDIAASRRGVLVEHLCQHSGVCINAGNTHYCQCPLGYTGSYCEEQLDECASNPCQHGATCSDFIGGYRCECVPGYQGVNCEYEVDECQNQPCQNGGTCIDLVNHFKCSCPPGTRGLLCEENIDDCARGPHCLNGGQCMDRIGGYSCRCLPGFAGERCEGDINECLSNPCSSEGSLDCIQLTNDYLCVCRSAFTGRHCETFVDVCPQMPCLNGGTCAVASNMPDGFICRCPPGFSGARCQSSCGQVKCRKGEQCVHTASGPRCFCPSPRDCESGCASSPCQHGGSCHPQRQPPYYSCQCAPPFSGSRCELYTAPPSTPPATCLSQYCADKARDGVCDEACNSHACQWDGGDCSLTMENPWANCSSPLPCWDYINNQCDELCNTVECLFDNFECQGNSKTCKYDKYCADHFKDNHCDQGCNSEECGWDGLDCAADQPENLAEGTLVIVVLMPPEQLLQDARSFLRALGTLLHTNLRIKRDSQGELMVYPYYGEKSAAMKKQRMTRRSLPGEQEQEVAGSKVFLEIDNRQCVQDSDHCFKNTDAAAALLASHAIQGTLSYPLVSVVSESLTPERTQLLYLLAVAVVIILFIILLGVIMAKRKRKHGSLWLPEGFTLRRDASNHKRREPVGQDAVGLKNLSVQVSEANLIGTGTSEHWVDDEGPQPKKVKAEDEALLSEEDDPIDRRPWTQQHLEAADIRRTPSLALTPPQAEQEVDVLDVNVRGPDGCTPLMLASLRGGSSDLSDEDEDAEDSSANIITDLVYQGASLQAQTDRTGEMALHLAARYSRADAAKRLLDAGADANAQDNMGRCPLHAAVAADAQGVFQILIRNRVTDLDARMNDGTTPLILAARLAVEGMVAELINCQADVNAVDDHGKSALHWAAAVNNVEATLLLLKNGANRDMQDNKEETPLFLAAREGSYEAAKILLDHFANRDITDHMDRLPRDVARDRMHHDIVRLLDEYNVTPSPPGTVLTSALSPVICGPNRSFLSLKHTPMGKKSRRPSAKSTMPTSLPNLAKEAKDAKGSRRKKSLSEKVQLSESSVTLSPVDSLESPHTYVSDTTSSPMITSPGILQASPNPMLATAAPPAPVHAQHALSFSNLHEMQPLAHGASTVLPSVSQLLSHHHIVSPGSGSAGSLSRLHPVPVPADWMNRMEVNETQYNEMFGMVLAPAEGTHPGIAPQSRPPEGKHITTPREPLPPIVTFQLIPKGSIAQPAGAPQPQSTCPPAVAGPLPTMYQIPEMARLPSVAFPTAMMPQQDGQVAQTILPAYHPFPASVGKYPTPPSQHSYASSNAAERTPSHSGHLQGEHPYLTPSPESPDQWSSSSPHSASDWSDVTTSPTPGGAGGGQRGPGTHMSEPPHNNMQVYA
Sequence of Pro-neuregulin-1, membrane-bound isoform (Homo sapiens) (Q02297 whole entry, looked up, the tested form may be a part, canonical isoform): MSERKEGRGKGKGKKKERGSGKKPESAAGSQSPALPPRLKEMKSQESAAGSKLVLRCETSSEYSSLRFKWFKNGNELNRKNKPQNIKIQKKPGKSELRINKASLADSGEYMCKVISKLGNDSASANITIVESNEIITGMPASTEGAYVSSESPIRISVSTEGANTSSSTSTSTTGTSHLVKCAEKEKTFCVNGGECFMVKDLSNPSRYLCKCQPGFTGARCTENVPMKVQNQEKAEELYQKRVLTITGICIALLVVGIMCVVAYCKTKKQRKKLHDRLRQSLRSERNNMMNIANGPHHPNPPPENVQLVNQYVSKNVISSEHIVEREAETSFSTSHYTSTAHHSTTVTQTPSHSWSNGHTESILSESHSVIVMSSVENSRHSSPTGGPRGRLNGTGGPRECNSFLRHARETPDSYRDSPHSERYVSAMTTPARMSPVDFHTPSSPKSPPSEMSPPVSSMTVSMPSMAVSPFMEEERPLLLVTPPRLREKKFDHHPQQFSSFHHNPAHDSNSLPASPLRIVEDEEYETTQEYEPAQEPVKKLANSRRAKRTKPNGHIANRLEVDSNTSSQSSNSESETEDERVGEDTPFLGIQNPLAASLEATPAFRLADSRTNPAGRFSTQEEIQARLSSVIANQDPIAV

Row | SMILES | composite z-score [1] | composite z-score [2] | composite z-score [3] | composite z-score [4] | composite z-score [5] | composite z-score [6] | composite z-score [7] | z-score [8] | composite z-score [9] | composite z-score [10]
1 | COC(=O)C(CC#Cc1ccc2c(c1)[C@]1(C(=O)N2)[C@H](c2ccccc2OCCO)N2[C@H](c3ccccc3)[C@H](c3ccccc3)OC(=O)[C@H]2[C@@H]1C(N)=O)C(=O)OC | 1.88 | 0.726 | 0.255 | 0.774 | 0.806 | 1.69 | 1.32 | -1.84 (inactive) | 1.84 | 0.087
2 | COc1ccc([Si](C)(C)[C@H]2[C@H](CCn3cc([C@H](O)c4ccccc4)nn3)O[C@@]3(C(=O)N(C)c4ccccc43)[C@@H]2C)cc1 | 0.0044 | 0.165 | -0.0418 | -0.209 | -0.623 | 0.104 | 0.553 | -1.36 (inactive) | -0.619 | -0.199
3 | O=C1C2C=CC(C(O)c3c(F)cccc3Cl)N(Nc3ccccc3F)C2C(=O)N1c1ccccc1 (stereo not given) | 0.472 | 0.374 | 0.11 | 0.574 | 1.65 | 1.37 | 1.15 | -3.2 (inactive) | 1.04 | 0.113
4 | CC(C)CCC[C@@H](C)[C@H]1CC[C@@]2(C)C3=C(CC[C@]12C)[C@@]1(C)CC[C@H](OC(=O)c2ccc(C(F)(F)F)nc2)C(C)(C)C1CC3 (stereo not given in full) | -0.438 | 0.441 | -0.103 | 0.312 | 0.443 | -0.323 | 0.198 | -1.46 (inactive) | -0.108 | 0.223
5 | CC(C)CNC(=O)[C@@]1(Cc2ccccc2I)c2ccccc2C(=O)N(Cc2ccccc2C(F)(F)F)[C@H]1c1ccc(CO)cc1 | 0.0085 | 0.0038 | -0.118 | -0.128 | -1.46 | 0.89 | -0.13 | 0.49 (inactive) | -0.374 | -0.236
6 | N#Cc1ccc(C(O)C2C=CC3C(=O)N(c4ccccc4)C(=O)C3N2Nc2ccccc2F)cc1 (stereo not given) | -0.367 | 0.362 | 0.315 | 0.936 | 1.37 | 1.24 | -0.0077 | 0.372 (inactive) | 0.716 | -0.0994
7 | COc1ccc(C(=O)Nc2cccc(CN3C(=O)[C@]4(O[C@H](CCn5cc(CCO)nn5)[C@@H]([Si](C)(C)c5ccc(OC)cc5)[C@@H]4C)c4ccccc43)c2)cc1 | 0.287 | -0.161 | -0.116 | -0.13 | 0.91 | 0.654 | 1.04 | -2.91 (inactive) | 0.372 | -0.137
8 | CCCC=C(CCC)[C@@H](NC(=O)OCC(C)C)c1ccccc1 | 1.28 | -0.122 | 0.685 | 0.444 | 1.33 | -0.111 | 0.762 | 2.06 (inactive) | 2.06 | 0.152
9 | CC(C)[Si](C#CCCCC#N)(O[C@H](c1ccccc1)c1cn(Cc2cccc(Cl)c2)nn1)C(C)C | -0.37 | 0.558 | -0.104 | 0.689 | 0.799 | -0.0808 | 0.603 | -1.04 (inactive) | 0.624 | 0.136
10 | CC1CC/C=C\[C@H]2OC34C=CCN(c5ccc6ccccc6c5)C(=O)[C@H]3N(CCO)C(=O)[C@@H]4C2C(=O)O1 (stereo not given in full) | -0.17 | 0.122 | -0.0996 | 0.0867 | -1.18 | -0.378 | 0.868 | 0.571 (inactive) | -0.358 | 1.74
11 | Cc1ccc(S[C@]2(C(=O)NCC(C)C)CC(=O)N(Cc3cc(C(F)(F)F)cc(C(F)(F)F)c3)[C@@H]2c2ccc(CO)cc2)cc1 | 0.436 | -0.455 | 0.047 | -0.272 | -0.598 | 0.884 | 1.44 | -0.775 (inactive) | 0.0031 | 0.0749
12 | CCCCC(=C=CC[C@@H](O)c1ccc(CO)o1)CCO | -0.369 | 0.152 | -0.0602 | 0.143 | -0.168 | 0.457 | 1.19 | 0.161 (inactive) | -0.118 | 0.238
13 | O=C1[C@@]23C=C(Br)[C@H](C[C@@H]2COC3)[C@]12CO2 | -0.199 | -0.582 | -0.12 | -0.536 | -1.71 | -0.279 | -1.15 | 0.126 (inactive) | -0.541 | -0.0065
14 | CC(C)Cc1ccc(CN2CC[C@@H](N)C2)cc1 | -0.103 | -0.816 | -0.219 | -0.711 | -1.3 | -0.505 | -1.11 | -0.132 (inactive) | -0.635 | -0.0193
15 | CCCC(=O)N(CCc1c[nH]c2ccccc12)[C@@H]1CC(C(=O)NCCO)=C[C@H](Oc2c(I)cc(CO)cc2OC)[C@H]1O | -0.279 | 0.809 | -0.0692 | 0.187 | -0.11 | -0.0724 | 0.315 | -0.667 (inactive) | -0.0945 | -0.214
16 | CC(=CC1CCCCC1)[C@@H](NC(=O)c1cccnc1)c1ccc(-c2ccccc2)cc1 | 0.365 | -0.545 | 0.0021 | -0.25 | 0.142 | 0.0657 | -0.362 | -0.972 (inactive) | 0.281 | -0.194

Row | SMILES | composite z-score [1] | composite z-score [2] | composite z-score [3] | composite z-score [4] | composite z-score [5] | composite z-score [6] | composite z-score [7] | z-score [8] | composite z-score [9] | composite z-score [10]
17 | CCOC(=O)C[C@H]1[C@H](OC(=O)c2ccc(-c3ccccc3)cc2)[C@@H](NC(=O)c2ccccc2)c2cc(OCCCO)ccc2N1C(=O)c1ccc2ccccc2n1 | -0.168 | 0.732 | -0.105 | 0.311 | 0.606 | 0.742 | 0.507 | 1.22 (inactive) | 0.402 | -0.0994
18 | [N-]=[N+]=NCc1ccccc1[C@@H]1OC(c2ccc(OCCCO)cc2)=N[C@]1(CCS(=O)(=O)c1ccccc1)C(=O)N1CCCCC1 | 0.0217 | -0.267 | 0.0714 | 0.398 | 1.66 | 2.13 | 1.28 | -0.0344 (inactive) | 1.69 | -0.26
19 | C=CC[C@]1(C(=O)NCc2ccccc2)N=C(c2ccc(OCCCO)cc2)O[C@H]1c1ccccc1CN=[N+]=[N-] | 0.0143 | 0.234 | 0.053 | 0.505 | 1.54 | 1.05 | 1.11 | -2.43 (inactive) | 1.02 | 0.0854
20 | Cc1ccc(/C=C/C=O)cc1 | 0.16 | -0.513 | -0.0704 | 0.2 | -0.516 | -0.0188 | -0.452 | 0.944 (inactive) | -0.0522 | 0.0156
21 | O=C(O)[C@H]1C[C@H]2C(=O)N3CCC[C@H]3C(=O)N2[C@H]1c1ccc(O)cc1 | 1.22 | -0.104 | -0.195 | -0.929 | -2.12 | -0.0857 | 0.804 | -0.305 (inactive) | -0.834 | 0.147
22 | COc1ccc(C#Cc2ccc3c(c2)[C@]2(C(=O)N3)[C@H](c3ccc(O)cc3)N3[C@H](c4ccccc4)[C@H](c4ccccc4)OC(=O)[C@H]3[C@@H]2C(=O)N2CCc3cc(OC)c(OC)cc3C2)cc1 | -0.284 | 0.0877 | 0.0106 | 0.355 | 0.84 | 1.32 | 1.26 | 1.46 (inactive) | 0.464 | 0.0505
23 | C[N+](C)(C)CCCC[C@@H]1NC(=O)[C@@H]2C[C@H](C(=O)NCCCCCCNC(=O)CS)[C@H](c3ccc(O)cc3)N2C1=O | 0.973 | -0.951 | -0.193 | 0.0372 | -1.41 | 0.801 | 1.47 | -0.338 (inactive) | -0.622 | 0.235
24 | C=CCC(OC(C)=O)[C@@H]1[C@@H](N(Cc2cc3ccccc3o2)C(=O)Cc2ccc(OC)cc2)c2cc(OCCCO)ccc2N1C(=O)c1ccc2ccccc2c1 (stereo not given in full) | 0.0894 | 0.196 | -0.062 | 0.0575 | -0.709 | -0.336 | -0.0601 | -0.194 (inactive) | -0.005 | 0.0505
25 | CN(C)CCCCCCNC(=O)[C@@H]1C[C@@H]2C(=O)N[C@@H](CCCC[N+](C)(C)C)C(=O)N2[C@@H]1c1ccc(O)cc1 | -0.725 | 0.601 | -0.183 | -0.0779 | -1.07 | 0.334 | 1.25 | 4.62 (inactive) | -0.334 | -0.865
26 | CC(C)OC(=O)C=C1C[C@@H](c2cccc(Cl)c2)O[C@@H](c2cccc(Cl)c2)O1 | 0.614 | 0.31 | 0.0442 | 0.771 | 0.028 | 0.903 | 0.891 | -0.582 (inactive) | 0.186 | -0.189
27 | COC(=O)C(CC#Cc1ccc2c(c1)[C@]1(C(=O)N2)[C@H](c2ccccc2OCCO)N2[C@H](c3ccccc3)[C@H](c3ccccc3)OC(=O)[C@H]2[C@@H]1C(=O)O)C(=O)OC | 0.187 | 0.856 | 0.0876 | 0.866 | 0.275 | 1.65 | 1.32 | -0.173 (inactive) | 0.411 | 0.426
28 | CCOC(=O)C1=CC[C@H]2C(=O)N(c3ccccc3)C(=O)[C@@H]12 | -0.368 | 0.606 | 0.05 | 1.07 | 1.61 | 1.37 | 1.32 | -0.775 (inactive) | 0.743 | -0.0237
29 | COc1cc(OC)c(C(O)C2C=CC3C(=O)NC(=O)C3N2Nc2ccccn2)cc1Br (stereo not given) | 0.159 | 0.56 | -0.0494 | 0.561 | 1.24 | 1.48 | 1.44 | 1.21 (inactive) | 0.0594 | -0.141
30 | O=C1NC(=O)C2C1C=CC(C(O)C=Cc1ccc([N+](=O)[O-])cc1)N2Nc1ccc(Cl)cc1Cl (stereo not given) | 1.03 | 0.723 | 0.136 | 0.797 | 1.69 | 1.87 | 1.12 | 0.0592 (inactive) | 0.939 | 0.206
31 | COc1ccc([C@H]2C[C@H]3C(I)=C[C@@H]2C(=O)[C@]32CO2)cc1 | -0.434 | 0.241 | -0.12 | 0.17 | 0.0021 | -0.645 | -0.571 | 2.29 (inactive) | 0.169 | -0.0237
